Hit rate of the full screen: of about 360,000 compounds, about 6,200 (1.7%) were called active. Only a selection was taken, and actives are over-represented in it overall. Unmarked numbers belong to inactive results.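 Rule for the calls: active = inhibition of at least 50% at 20 µM; inactive = the rest.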

The nature of this experiment: Peg3 promoter-driven luciferase inhibitors, primary screen, cell-based, HeLa, luciferase luminescence (AID 588405). Conditions: HeLa PEG-Prom luciferase reporter, overnight, at 20 µM, stronger effect = higher value. (Reporter assays use an easily measured gene product as a stand-in for the process of interest.)
Consider `CN(C)CCCn1c(=O)n(Cc2ccccc2)c(=O)c2c3c(sc21)CCCCC3`, for which the inhibition (in general, the relative decrease from the control value, in per cent) was 89.8% (active).
`O=C(NCCN1CCOCC1)/C(=C/c1ccc(F)cc1)NC(=O)c1ccccc1`: the inhibition is -17.8%.
`CC(Sc1nnc(C2CC2)n1C1CC1)C(=O)Nc1ccc(C(N)=O)cc1` (configuration not stated): the inhibition was 0.86%.
As for `Cc1cccc2sc(N(CCCN(C)C)C(=O)CCS(=O)(=O)c3ccccc3)nc12`, the figure is 100% (active); as for `CC(C)(C)OC(=O)N1CCN(C(=O)c2[nH]c(C(F)(F)F)nc2-c2ccccc2)CC1`, 5.18%; as for `CCN(CCN(C)C)C(=O)c1ccc2nc(C)c(N(C)C(=O)CCc3ccccc3)n2c1`, -8.8%.
As for `CCCc1cc(=O)[nH]c(SCC(=O)N2C(C)CCCC2C)n1` (configuration not stated), the figure is 0.43%; as for `CCOC(=O)c1ccc(-c2ccc3ncnc(N(C)Cc4sccc4C)c3c2)o1`, 31.1%.
In the case of `Cc1ccc(C(=O)N2CCN(S(=O)(=O)N3CCOCC3)CC2)cc1`, the inhibition was 5.77%.
As for `CNC[C@H]1OCc2cnnn2CCCC(=O)N([C@H](C)CO)C[C@@H]1C`, the figure is -4.6%.
As for `O=C(Nc1ccc(C(=O)N2CCOCC2)cc1)Nc1cccc(C(F)(F)F)c1`, the figure is 2.67%; as for `COc1ccc(CC(=O)Nc2ccc(-c3nnc(-c4ccc(C)cc4)o3)cc2)cc1`, 51.2% (active).
As for `CN(C)c1cccc(NC(=O)c2ccc(-c3ccc(F)c(F)c3)c3ccoc23)c1`, the figure is -43.1%.
As for `COc1ccc(OC)c(NC(=O)c2cc(-c3cc(F)ccc3OCC3CCCO3)n[nH]2)c1` (configuration not stated), the inhibition was 25.5%.
As for `O=C(CC(O)(C(F)(F)F)C(F)(F)F)Nc1ccc(Cl)c(Cl)c1`, the figure is 69.9% (active); as for `CC(OC(=O)CNC(=O)c1ccc(Cl)c([N+](=O)[O-])c1)C(=O)NCc1ccco1` (configuration not stated), 3.12%.
As for `Cc1sc2ccccc2c1CNC[C@H]1O[C@@H](n2ccc(=O)[nH]c2=O)[C@H](O)[C@@H]1O`, the figure is -4.81%; as for `COCCNC(=O)c1ccc(Cn2c(SCC(=O)NCC3CCCO3)nc3ccc(Br)cc3c2=O)cc1` (configuration not stated), -11.8%.
Take `CC(C)C[C@H]1CN([C@@H](Cc2ccccc2)CN2CCC[C@@H]2CN2C(=O)C(=O)NC[C@@H]2Cc2ccc(O)cc2)C(=O)C(=O)N1CCc1ccccc1`: the inhibition is -8.17%.
As for `O=C(NC1=CC(=O)c2ccccc2C1=O)c1ccccc1`, the figure is 106% (active); as for `CCNC(=O)C1(C)CCN(C(=O)c2ccccc2)C1` (configuration not stated), -7.38%.
As to `CCOC(=O)C(=Cc1ccccc1OC)C(=O)OCC`, the inhibition is 33.3%.
As to `O=[N+]([O-])/C=C/c1ccc2c(ccn2Cc2ccccc2)c1`, the inhibition was 107% (active).
As for `CC(=O)Nc1cc(-c2ccc(N3CCN(C)CC3)cc2)cn2c(-c3ccc(F)cc3)cnc12`, the figure is -24.9%.
As for `CCC(C)Cn1c(O)cc2nn(-c3nc4ccccc4s3)c(=O)c-2c1C` (configuration not stated), the figure is 96.7% (active); as for `Cc1cn([C@H]2C[C@H](O)[C@@H](/C=C/C(=O)NCCCc3ccccc3)O2)c(=O)[nH]c1=O`, 9.64%.
`O=C(NCc1ccc(F)cc1)c1cc(C2CCCCN2C(=O)C2CCCCC2)on1` (configuration not stated): the inhibition was 2.91%.
As for `Cc1cc(Cl)ccc1-c1nc(NCCN(C)C)nc2ccsc12`, the figure is 5.65%; as for `Cc1ccc(CNC(=O)c2cccnc2Cl)cc1`, -0.53%.
As for `COC(c1ccccc1)(c1ccccc1)C(Oc1nc(C)cc(C)n1)C(=O)O` (configuration not stated), the figure is 19%.
As for `Cc1ccc(NC(=S)NC(NC(=O)Cc2cccc3ccccc23)C(Cl)(Cl)Cl)cc1` (configuration not stated), the figure is 105% (active); as for `CC(NCC(=O)Nc1ccccc1C(=O)NC1CC1)c1ccccc1Cl` (configuration not stated), 6.43%.
For the molecule `O=C(NCc1ccc2c(c1)OCO2)c1cc([N+](=O)[O-])ccc1N1CCOCC1`, the inhibition was 17.4%.
For the molecule `COc1ccc(C(CC(=O)Nc2ccc(C)cc2)NC(=O)C(F)(F)F)cc1` (configuration not stated), the inhibition is 3.66%.
As for `COc1ccc(CN(Cc2ccc(OC)cc2)C(=O)c2cccs2)cc1`, the figure is 0.72%.
As for `CSc1nc2ccc(S(=O)(=O)N3CCc4ccccc43)cc2s1`, the figure is 52.1% (active).
As for `O=C(NCCO)c1cccc(-c2cccc3nccn23)c1`, the figure is -16.2%; as for `Cc1cc(Cl)nc(NC(=O)Nc2cccc(Cl)c2)n1`, -174%; as for `O=C(Nc1cccnc1)c1ccc(Cl)cc1[N+](=O)[O-]`, -0.43%.
Regarding `O=C(NCCCN1CCCCC1)c1ccc2c(c1)NC(=O)C(N1CCOCC1)S2` (configuration not stated), the inhibition is -8.33%.
Take `O=C(Nc1ncccc1O)c1ccc(C(=O)c2ccccc2)cc1`: the inhibition is -204%.
As for `CC(C)COC(=O)C1C2C=CC3(CN(C(C)c4ccc(Br)cc4)C(=O)C13)O2` (configuration not stated), the figure is 6.1%; as for `Cc1cc2nc(-c3ccco3)c(Cc3cccc(F)c3)n2c(C)c1Br`, -26.2%.
Consider `CCCNC(=O)C1(C)CCN(Cc2ccc(Cl)c(Cl)c2)C1` (configuration not stated), for which the inhibition was 1.28%.
Take `COc1ccc(-c2cc(C(=O)n3cnc4ccccc43)c3ccccc3n2)cc1`: the inhibition was -64%.
As for `Oc1ccc2ccccc2c1N=Nc1nccs1`, the figure is 97.5% (active); as for `Cc1cccc(N=Nc2c(O)[nH]c3ccc(F)cc23)c1`, -236%.
For `O=C1N[C@@H](c2ccccc2)COC(=O)[C@H](Cc2ccc(F)cc2)C/C=C\C[C@@H]1CC(=O)N(CCO)Cc1ccccc1`, the inhibition is 24.9%.
As for `COC(=O)c1ccc2nc(C3CCCCC3)c(Cc3cccc(F)c3)n2c1`, the figure is -20.6%; as for `CCOC(=O)c1c(C)[nH]c2c1-c1ccccc1C(=O)C2=O`, 108% (active).
As for `CCCc1ccc(C(=O)COC(=O)CN2C(=O)NC3(CCCCC3C)C2=O)cc1` (configuration not stated), the figure is -7.49%; as for `CN(Cc1ccccc1F)c1cc2c(c3c1ccn3C)C1CCC2O1` (configuration not stated), 33.1%; as for `Cc1ccc(C)c(C(O)c2ncc(-c3cccc4ccccc34)[nH]2)c1` (configuration not stated), 17.3%.
As for `CC(=O)Nc1c2c(nn1-c1cccc(C)c1)CSC2`, the figure is 1.92%.
Take `CCCc1nc2c([nH]1)C(c1cccnc1)C(C#N)=C(N)O2` (configuration not stated): the inhibition is -0.33%.
As for `Cc1cc(Br)cn2c(Cc3ccccc3C(F)(F)F)c(C3CCCCC3)nc12`, the figure is 5.05%; as for `CCCNC(=O)c1cc(C2CCCCN2S(=O)(=O)c2cn(C)cn2)on1` (configuration not stated), -3.04%.
As for `Cc1cccc(NC(=O)c2ccc(S(=O)(=O)N(C)CC3CCCO3)cc2)c1C` (configuration not stated), the figure is 4.42%; as for `CCCS(=O)(=O)NC(=O)C1(C)CCCN(C(=O)c2cccs2)C1` (configuration not stated), 12.1%.
Turning to `COc1cccc(CNc2nc(NCc3ccccc3OC)nc3ccsc23)c1`, the inhibition is 30.7%.
As for `CC(=O)c1cc(CN2CCC(C(=O)Nc3cccc(-c4cscn4)c3)CC2)cs1`, the inhibition is 2.3%.
With `COc1ccc(S(=O)(=O)NC(=O)C2(C)CCN2C(=O)c2ccccc2CCc2ccccc2)cc1` (configuration not stated), the inhibition was -1.34%.
As for `CC12CCC(C(=O)N(NC(=O)c3ccccc3O)C1=O)C2(C)C` (configuration not stated), the figure is 53.1% (active); as for `CCOC(=O)C1(CCOc2ccccc2)CCN(Cc2ccc(C#CCCO)cc2)CC1`, 15.7%; as for `COc1ccc(OC)c(C(=O)NC(CC(N)=O)c2ccc(N3CCC(N4CCCCC4)CC3)c([N+](=O)[O-])c2)c1` (configuration not stated), 0.66%.
As for `CCCN(c1ccc(C)cc1)c1nc(=O)c2cccnc2s1`, the figure is 8.6%.
As for `Cc1nc2ccccc2nc(C)c1=NOCc1ccc(Cl)cc1Cl`, the figure is 29.6%; as for `CCOC(=O)/C(=C\c1ccc([N+](=O)[O-])cc1)C(=O)c1cc(C(C)=O)c(Nc2ccccc2)s1`, 106% (active); as for `COc1ccc(/C(C)=N/N2CCOCC2)c(O)c1`, -9.18%.
With `CCOC(=O)C1=C(CN2CCc3ccccc32)NC(=O)NC1c1ccc(Cl)cc1` (configuration not stated), the inhibition is 61.5% (active).
As for `Cc1nnc(NC(=O)C(c2ccccc2)c2ccccc2)s1`, the figure is -0.94%.
Take `Cc1cccc(N2C(=O)SC(SC(=Nc3ccccc3)Nc3ccccc3)C2=O)c1` (configuration not stated): the inhibition was -30%.
With `Cc1ccc(C(=O)NCC(=O)O)s1`, the inhibition was 13.7%.
As for `COc1ccc(CC(N)c2csc(NC(=O)NC(c3ccccc3)c3ccccc3)n2)cc1` (configuration not stated), the figure is 96.6% (active); as for `CN(C)CCCOc1ccc(-c2ccc3nccn3c2)cn1`, -2.16%.
For `O=C(Nc1ccccc1Cl)/C(Cl)=C(\Cl)S(=O)c1ccccc1` (configuration not stated), the inhibition was 108% (active).
Regarding `Cc1ccc(C)c(S(=O)(=O)N2CCN(C(=O)Nc3ccccc3)CC2)c1`, the inhibition was 5.32%.
`O=c1c2c3c(sc2n(CCN2CCCC2)c(=O)n1Cc1ccccc1)CCCCC3`: the inhibition was -15%.
As for `COc1ccc(-c2[nH]ncc2CN(C)Cc2cccnc2)c(F)c1`, the figure is 9.62%.
As for `O=C(Oc1ccc(-c2nc(-c3ccccn3)no2)cc1)c1ccccc1`, the figure is 66.5% (active).
As for `Cc1cc(NC(=O)CSc2nc(C(C)C)nc3sc4c(c23)CCC(C)C4)no1` (configuration not stated), the figure is -3.65%; as for `CCOc1ccc2[nH]c(=O)c(CN(CCCO)S(=O)(=O)c3ccc(F)cc3)cc2c1`, 12.7%; as for `CCOC(=O)C1CCCN(C(=O)c2ccc(N(C)C)cc2)CC1` (configuration not stated), -7.67%.
With `CN(O)C(=S)c1ccccc1`, the inhibition was 92.1% (active).
As for `Cc1nc(C(F)(F)F)ccc1C(=O)N1CCC1(C)C(=O)NS(=O)(=O)c1ccccc1Cl` (configuration not stated), the figure is 7.45%.
As for `Cc1ccc(OCC(=O)c2cc(C)n(Cc3ccco3)c2C)c([N+](=O)[O-])n1`, the figure is 55.6% (active).
As for `C=CC[n+]1c(-c2ccc(C)cc2)csc1NNC(=O)Nc1ccccc1`, the figure is -6.81%.

The record behind these values is PubChem BioAssay AID588405 (Sanford-Burnham Center for Chemical Genomics, 2011).
